Measurements as given in PubChem BioAssay AID488969 (Vanderbilt High Throughput Screening Facility, 2010).
Whole data set: some 110,000 compounds, median “z-score” near -0.1, cut for the highest 2% near 2. For the sample, the highest values were picked, then their nearest neighbours and some compounds at random. Active and inactive are the calls of the source.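 Rule for the calls: active = z-score in the third read window above 3 or below -3; inactive = the rest.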

molecular target: Metabotropic glutamate receptor 8 (Rattus norvegicus) (UniProt P70579); test: rat mGluR8 modulators via GIRK flux, primary screen, cell-based, thallium flux, HTS (AID 488969); conditions: HEK293 rat mGluR8, GIRK (G protein-gated inwardly rectifying potassium channel) thallium flux, FluoZin2; at 10 µM; stronger effect = higher value; submaximal glutamate (EC20) added with thallium
Sequence (P70579 whole entry, looked up): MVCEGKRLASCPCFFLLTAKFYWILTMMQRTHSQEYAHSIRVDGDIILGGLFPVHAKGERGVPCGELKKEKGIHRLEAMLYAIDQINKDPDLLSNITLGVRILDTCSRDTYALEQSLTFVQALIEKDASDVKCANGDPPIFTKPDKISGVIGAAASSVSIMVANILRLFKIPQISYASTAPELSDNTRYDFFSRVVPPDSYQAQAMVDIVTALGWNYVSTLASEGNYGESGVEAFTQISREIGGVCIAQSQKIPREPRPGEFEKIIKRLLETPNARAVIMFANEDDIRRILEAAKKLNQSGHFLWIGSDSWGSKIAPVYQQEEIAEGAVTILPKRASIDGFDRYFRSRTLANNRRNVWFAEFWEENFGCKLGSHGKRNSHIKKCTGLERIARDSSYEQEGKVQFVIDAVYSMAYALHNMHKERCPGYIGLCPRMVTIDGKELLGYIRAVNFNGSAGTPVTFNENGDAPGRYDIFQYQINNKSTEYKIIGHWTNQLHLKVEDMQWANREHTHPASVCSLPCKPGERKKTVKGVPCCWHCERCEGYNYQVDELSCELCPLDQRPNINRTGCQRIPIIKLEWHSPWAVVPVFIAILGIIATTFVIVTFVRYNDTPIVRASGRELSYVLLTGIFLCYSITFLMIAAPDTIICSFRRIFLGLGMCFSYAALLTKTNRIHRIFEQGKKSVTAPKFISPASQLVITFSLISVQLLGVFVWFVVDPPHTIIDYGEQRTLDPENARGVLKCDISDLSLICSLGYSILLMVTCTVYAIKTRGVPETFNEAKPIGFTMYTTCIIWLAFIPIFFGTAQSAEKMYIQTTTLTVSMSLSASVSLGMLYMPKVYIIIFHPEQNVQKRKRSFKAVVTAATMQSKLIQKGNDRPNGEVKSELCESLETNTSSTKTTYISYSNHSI

Row | SMILES | z-score
1 | CCOC(=O)c1c(NC(=O)c2ccc(C)cc2)sc2c1CC(C)(C)OC2 | -0.222
2 | S=C1NCCOCCOCCOCCN1 | -0.259
3 | COc1ccc2c(c1)c1nc3ccccc3nc1n2CC(=O)OC(C)C | 0.485
4 | COC(=O)c1sccc1NC(=S)N1CCN(c2ccccc2)CC1 | -0.397
5 | C=CCn1c(SCN2C(=O)c3ccccc3C2=O)nc2ccc(Cl)cc2c1=O | 12.6 (active)
6 | C/C(=N\NC(=O)c1cccc(N/N=C(\C)c2ccccc2)c1)c1ccccc1 | -0.529
7 | CCc1cc(C(=O)NNC(=S)NCc2ccccc2)cs1 | 0.0336
8 | Cc1nc(=O)c(-c2ccccc2)c(C)n1-c1ccc(O)cc1 | -1.56
9 | CCOC(=O)c1cnc2c(C#N)c(C)nn2c1C | 0.0622
10 | CN(C)c1ccc(N=Nc2ccccc2C(=O)OCC(=O)NC2CCCC2)cc1 | -0.235
11 | CCNC(=O)CN(c1ccc(OC)c(OC)c1)S(=O)(=O)c1ccccc1 | -0.11
12 | CC(C)(CNC(=O)/C=C/c1ccc(F)cc1)CNC(=O)/C=C/c1ccc(F)cc1 | -0.186
13 | CC1=C(C(N)=O)C(c2cccs2)n2nc(-c3cccc(Cl)c3)nc2N1 (centres undefined) | 2.14
14 | CCC(C(=O)OC)n1cnc2c(nnn2-c2ccc(OC)cc2)c1=O (centres undefined) | -0.912
15 | O=C(CSc1cccc2cccc(Cl)c12)NCc1cccs1 | 3.5 (active)
16 | Cc1ccc(C)c(OCCCC(=O)Nc2nccs2)c1 | -0.0356
17 | O=C(CCC(NC(=O)OCc1ccccc1)C(=O)OCC(=O)N1CCCCC1)OCC(=O)N1CCCCC1 (centres undefined) | 0.254
18 | CCC1(C)Cc2c(sc3c2c(=O)n(-c2ccccc2)c(=O)n3C)CO1 (centres undefined) | -0.673
19 | COc1cccc(C(=O)NC(=S)N2CCN(c3ccc(C(F)(F)F)cc3[N+](=O)[O-])CC2)c1 | 4.68 (active)
20 | CCC1CCCCN1CC(=O)c1c(C)[nH]c2ccccc12 (centres undefined) | -0.699

Row | SMILES | z-score
21 | CC1=C(C(=O)OCc2ccccc2)C(c2cccnc2)n2nnnc2N1 (centres undefined) | 0.152
22 | Cc1ccc(CCNC(=O)C2CCCN(S(=O)(=O)c3c(C)noc3/C=C/N(C)C)C2)cc1 (centres undefined) | -0.519
23 | CCn1c(SCC(=O)Nc2ccccc2OC)nc2ccccc2c1=O | -0.373
24 | COc1ccc(-n2c(=S)[nH]c3sc4c(c3c2=O)CCc2ccccc2-4)cc1 | 0.114
25 | CCCCCCn1cnc2c(c1=O)c1nc3ccccc3nc1n2Cc1cccs1 | -1.43
26 | COc1ccc(C(=O)N2CCN(C3CCCCC3)CC2)c(OC)c1 | -0.579
27 | Cc1cc(NC(=O)c2cnccn2)no1 | -0.0463
28 | CN(C)CCN1C(=O)c2oc3ccccc3c(=O)c2C1c1cccc(Br)c1 (centres undefined) | 0.553
29 | CCOCC(=O)Nc1c(C(=O)OCC)oc2ccccc12 | -0.215
30 | Cc1oc(-c2ccccc2)nc1CS(=O)CC(=O)O (centres undefined) | 2.52
31 | CCOc1ccc(NC(=O)CCNc2c(N3CCCC3)c(=O)c2=O)cc1 | -0.437
32 | CCC(c1nnnn1CCOC)N(Cc1cc2c(C)cc(C)cc2[nH]c1=O)CC1CCCO1 (centres undefined) | -0.203
33 | CC(C)OC(=O)c1cc2c(ccn2C)n1CC(=O)N(Cc1ccccc1)c1ccc(F)cc1 | -0.00352
34 | CC(=O)N1CCN(S(=O)(=O)c2ccc(S(=O)(=O)NC3CC3)cc2)CC1 | 2.05
35 | O=C1NC(=S)/C(=C\c2ccc(-c3ccccc3Cl)o2)S1 | 3.83 (active)
36 | Cc1ccc(-c2nnc(SCC(=O)Nc3ccc4c(c3)OCCO4)n2N)cc1 | 14.1 (active)
37 | CCOC(=O)C1CCCN(C(=O)c2ccccc2SCCOC)C1 (centres undefined) | 0.188
38 | CCN(CC)S(=O)(=O)c1ccc(C(=O)OCCNC(=O)c2cccnc2)cc1 | -0.485
39 | CCOC(=O)C1=C(c2ccccc2)N=C2SCC(=O)N2C1c1cccc(OC)c1 (centres undefined) | -0.311
40 | COCCCNC(=O)c1ccc2c(=O)n(CC3CCCO3)c(=S)[nH]c2c1 (centres undefined) | 0.247

Row | SMILES | z-score
41 | CN(C)c1ccnc2sc3c(NCC(O)CO)ncnc3c12 (centres undefined) | -0.106
42 | Cc1nn(C)cc1CNC(=O)Nc1ccc(Br)cc1Cl | -0.126
43 | CCc1ccc2c(c1)c1nnc(NN)nc1n2CC | -0.278
44 | O=C(COC(=O)c1cccnc1)Nc1ccccc1 | 0.274
45 | CCNC(=S)NNC(=O)c1csc(C(C)C)c1 | -0.354
46 | O=C(Nc1nc(-c2ccccc2)cs1)c1ccc(Br)o1 | 2.96
47 | O=C(CSc1nc2c(c(C(F)(F)F)n1)CCc1ccccc1-2)NCc1ccccc1 | 0.257
48 | Cc1cc(C)c2nc(SC(C)C(=O)NCC(=O)Nc3ccc(F)c(F)c3F)cc(C)c2c1 (centres undefined) | 7.48 (active)
49 | CCOc1ccc2[nH]cc(C(=O)N3CCN(C4CCCCC4)CC3)c(=O)c2c1 | -0.123
50 | C=C(C)c1cccc(C(C)(C)NC(=O)N2CC(C)OC(C)C2)c1 (centres undefined) | -0.0325
51 | Cc1cccc(N2C(N)=NC(N)=NC23CCCCC3)c1 | 2.24
52 | O=C(NCCc1ccc(Cl)cc1)C1CCC(=O)N1Cc1ccccc1Cl (centres undefined) | -0.0695
53 | O=C(Cc1ccccc1)NC(=S)Nc1cc(C(F)(F)F)ccc1Cl | 0.00533
54 | O=S(=O)(c1ccc(N2CCC(c3ccc(Cl)cc3)=N2)cc1)N(CCO)CCO | -0.748
55 | O=C1NC(=S)S/C1=C/c1ccc(N2CCOCC2)o1 | 0.253
56 | Cc1ccc(C2CC(=O)c3cnc(NC(=O)c4ccco4)nc3C2)cc1 (centres undefined) | -0.398
57 | C=CCNC(=S)Nc1sc2c(c1C(=O)OCC)CC(C(C)C)OC2 (centres undefined) | 8.63 (active)
58 | Cc1cc(C)cc(OCC(=O)Nc2ccc3c(c2)C(=O)c2ccccc2C3=O)c1 | -0.124
59 | COc1cc(/C=N/NC(=O)COc2ccc(Cl)cc2)ccc1OS(=O)(=O)c1ccc(C)cc1 | -0.0849
